The values below come from PubChem BioAssay.

Activity calls are given as the source filed them.

Assay [1] can be described thus: optical density shifts of acrAB sulA E. coli – strain DRC41, OD650, 48 h, E. coli filamentation inducer project, primary screen (AID 1152).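 Also: E. coli MC1000 strain DRC41 lacking acrAB efflux pump and sulA.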 The following applies: higher = more signal, called active from +8 up or from −8 down.
A short description of assay [2]: probe aLefty1 binding on compound microarray – biochemical, small-molecule microarray, 635/667 nm fluorescence, primary screen (AID 1153).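 Also: score merges spot fluorescence with signal-to-noise ratio from the scanned slide images.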 Conditions: higher = more signal.
The nature of assay [3]: plasmodial surface anion channel blockers, osmotic lysis – cell-based, P. falciparum Indochina, OD700, 1 h, primary screen (AID 1154). Conditions: P. falciparum Indochina infected RBC osmotic lysis, higher = more signal, called active from +8 up or from −8 down.
Assay [4] can be described thus: plasmodial surface anion channel blockers, osmotic lysis – cell-based, P. falciparum Indochina, OD700, 2 h, primary screen (AID 1155).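 Also: lysis reports solute entry through the parasite surface anion channel PSAC.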 Conditions: P. falciparum Indochina infected erythrocytes, higher = more signal, called active from +8 up or from −8 down.
Assay [5] in a line: changes in parasitized red cell lysis, either direction – P. falciparum Indochina, OD700, 3 h, PSAC antagonist project, primary screen (AID 1156). Conditions: P. falciparum-infected erythrocytes, osmotic lysis, higher = more signal, called active from +8 up or from −8 down.
Assay [6] is described as follows: plasmodial surface anion channel blockers, osmotic lysis – cell-based, P. falciparum Indochina, OD700, 18 h, primary screen (AID 1157). Conditions: P. falciparum Indochina infected erythrocytes, osmotic lysis OD700, 18 h; higher = more signal, called active from +8 up or from −8 down.
Assay [7] in a line: S6 kinase pathway phospho-S6 level changes – cell-based, A549, cytoblot, luminescence, serum-stimulated, primary screen (AID 1158).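 Also: serum-stimulated A549 lung adenocarcinoma cells; signal is phosphorylated S6 detected by cytoblot immunostaining with HRP secondary.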 Conditions: 5 h, higher = more signal.
The target of assay [8] is NADPH oxidase 2 (Homo sapiens) (UniProt P04839). Kind of assay: compounds shifting NOX2 Amplex Red fluorescence – cell-based, HEK293-NOX2, PMA-stimulated, NOX inhibitor project, primary screen (AID 1159). Also: test concentration not given here. Conditions: 45 min, higher = more signal, called active from +8 up or from −8 down.
Assay [9] deals with NADPH oxidase 4 (Homo sapiens) (UniProt Q9NPH5). Kind of assay: compounds shifting NOX4 Amplex Red fluorescence – cell-based, HEK293-NOX4, tetracycline-induced, NOX inhibitor project, primary screen (AID 1160). Conditions: HEK293-NOX4, Amplex Red H2O2 fluorescence, 45 min; higher = more signal, called active from +8 up or from −8 down.
Assay [10] deals with NADPH oxidase 5 (Homo sapiens) (UniProt Q96PH1). The assay can be described thus: compounds shifting NOX5 Amplex Red fluorescence – cell-based, HEK293-NOX5, NOX inhibitor project, primary screen (AID 1161). Conditions: HEK293-NOX5, ionomycin, 45 min, higher = more signal.
A short description of assay [11]: compound effects on lung adenocarcinoma cell viability – A549, calcein-AM fluorescence, 48 h, basal, profiling panel (AID 1162). Also: test concentration not given here. The following applies: higher = more signal.
A short description of assay [12]: compound effects on differentiated 3T3-L1 adipocyte viability – cell-based, 3T3-L1 adipocytes, calcein-AM fluorescence, 48 h, basal, profiling panel (AID 1163). Also: test concentration not given here. The following applies: 3T3-L1 adipocytes viability, higher = more signal.
Assay [13] is described as follows: compound effects on hepatocellular carcinoma cell viability – HepG2, calcein-AM fluorescence, 48 h, basal, profiling panel (AID 1164). Also: test concentration not given here. The following applies: higher = more signal.
Assay [14] can be described thus: compound effects on multiple myeloma cell viability – MM1S, calcein-AM fluorescence, 48 h, basal, profiling panel (AID 1165). Also: test concentration not given here. Conditions: higher = more signal.
The nature of assay [15]: calcein-AM signal in unstimulated myeloma cells – cell-based, calcein-AM fluorescence, 48 h, PK04 Diversity Set, profiling panel (AID 1166).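 Also: cells grown under basal conditions without added stimulus; test concentration not given here.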 Conditions: RPMI8226 myeloma viability, higher = more signal.
A short description of assay [16]: JC-1 mitochondrial signal, unstimulated HepG2 cells – cell-based, JC-1 fluorescence, 24 h, 100 nL compound, profiling panel (AID 1167). Also: test concentration not given here. The following applies: HepG2 mitochondrial potential, higher = more signal.
Assay [17] can be described thus: JC-1 mitochondrial signal, unstimulated adipocytes – cell-based, JC-1 fluorescence, 3T3-L1 adipocytes, 24 h, 100 nL compound, profiling panel (AID 1168). Also: test concentration not given here. Conditions: JC-1 mitochondrial fluorescence, higher = more signal, called active from +8 up or from −8 down.
A short description of assay [18]: JC-1 mitochondrial signal, unstimulated myeloma cells – cell-based, JC-1 fluorescence, RPMI8226, 24 h, 100 nL compound, profiling panel (AID 1169). Also: test concentration not given here. The following applies: JC-1 mitochondrial potential fluorescence, higher = more signal.
Assay [19] can be described thus: JC-1 mitochondrial signal, unstimulated MM1S myeloma – cell-based, JC-1 fluorescence, 24 h, 100 nL compound, profiling panel (AID 1170). Also: test concentration not given here. The following applies: MM1S mitochondrial potential, higher = more signal.
A short description of assay [20]: resazurin metabolic signal in A549 cells – cell-based, resazurin fluorescence, 24 h, PK04 Diversity Set, profiling panel (AID 1171). Also: test concentration not given here. Conditions: A549 viability, higher = more signal, called active from +8 up or from −8 down.

Chain of NADPH oxidase 4 (Homo sapiens) (Q9NPH5 whole entry, looked up): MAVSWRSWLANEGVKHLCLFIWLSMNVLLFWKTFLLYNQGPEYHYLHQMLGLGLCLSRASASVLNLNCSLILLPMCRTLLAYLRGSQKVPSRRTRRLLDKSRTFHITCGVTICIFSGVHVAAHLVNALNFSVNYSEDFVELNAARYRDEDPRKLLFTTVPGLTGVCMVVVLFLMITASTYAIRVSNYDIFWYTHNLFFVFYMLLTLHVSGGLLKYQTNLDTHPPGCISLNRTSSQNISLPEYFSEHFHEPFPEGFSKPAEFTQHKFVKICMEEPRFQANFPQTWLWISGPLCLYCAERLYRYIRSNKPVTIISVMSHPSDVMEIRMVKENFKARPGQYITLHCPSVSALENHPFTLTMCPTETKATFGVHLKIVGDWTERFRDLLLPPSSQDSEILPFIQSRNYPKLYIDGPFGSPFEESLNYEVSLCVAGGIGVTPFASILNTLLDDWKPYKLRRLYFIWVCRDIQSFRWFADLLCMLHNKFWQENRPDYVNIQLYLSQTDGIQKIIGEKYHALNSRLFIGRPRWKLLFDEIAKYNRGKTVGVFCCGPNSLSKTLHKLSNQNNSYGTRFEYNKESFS
Chain of NADPH oxidase 5 (Homo sapiens) (Q96PH1 whole entry, looked up): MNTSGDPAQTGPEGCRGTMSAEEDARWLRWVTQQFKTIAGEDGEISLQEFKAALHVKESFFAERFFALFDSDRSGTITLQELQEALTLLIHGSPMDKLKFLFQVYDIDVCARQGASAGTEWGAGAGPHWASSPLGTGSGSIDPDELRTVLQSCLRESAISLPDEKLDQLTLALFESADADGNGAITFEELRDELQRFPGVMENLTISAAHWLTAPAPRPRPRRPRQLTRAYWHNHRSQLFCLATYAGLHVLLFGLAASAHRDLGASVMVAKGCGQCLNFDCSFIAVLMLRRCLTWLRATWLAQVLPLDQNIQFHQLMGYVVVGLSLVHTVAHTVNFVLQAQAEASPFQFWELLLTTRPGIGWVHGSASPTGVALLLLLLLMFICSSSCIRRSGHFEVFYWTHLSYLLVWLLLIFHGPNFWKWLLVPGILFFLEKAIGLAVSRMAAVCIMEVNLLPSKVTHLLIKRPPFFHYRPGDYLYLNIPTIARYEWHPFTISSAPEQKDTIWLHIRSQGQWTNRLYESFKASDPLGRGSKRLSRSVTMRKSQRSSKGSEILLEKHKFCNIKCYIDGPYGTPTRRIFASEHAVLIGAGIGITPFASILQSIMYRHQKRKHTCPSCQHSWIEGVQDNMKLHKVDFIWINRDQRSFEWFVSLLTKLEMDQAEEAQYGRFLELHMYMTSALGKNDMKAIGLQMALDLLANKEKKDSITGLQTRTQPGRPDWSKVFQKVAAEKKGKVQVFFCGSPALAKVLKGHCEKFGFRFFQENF
Chain of NADPH oxidase 2 (Homo sapiens) (P04839 whole entry, looked up): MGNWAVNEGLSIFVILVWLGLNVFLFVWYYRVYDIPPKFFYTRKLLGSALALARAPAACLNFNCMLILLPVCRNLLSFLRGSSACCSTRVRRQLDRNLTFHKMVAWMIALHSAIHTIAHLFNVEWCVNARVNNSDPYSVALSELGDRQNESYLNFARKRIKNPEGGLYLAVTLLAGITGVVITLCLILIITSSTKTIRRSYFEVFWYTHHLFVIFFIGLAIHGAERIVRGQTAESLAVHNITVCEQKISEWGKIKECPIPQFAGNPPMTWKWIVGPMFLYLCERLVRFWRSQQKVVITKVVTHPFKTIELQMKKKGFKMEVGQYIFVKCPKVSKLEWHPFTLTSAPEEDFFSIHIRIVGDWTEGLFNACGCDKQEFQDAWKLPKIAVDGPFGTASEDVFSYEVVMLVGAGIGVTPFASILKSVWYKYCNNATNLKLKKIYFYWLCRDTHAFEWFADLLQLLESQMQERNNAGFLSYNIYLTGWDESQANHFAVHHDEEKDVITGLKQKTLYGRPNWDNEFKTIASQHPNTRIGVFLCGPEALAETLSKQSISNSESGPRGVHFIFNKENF

Consider `[N-]=[N+]=Nc1ccccc1C[C@@]1(C(N)=O)N=C(c2ccc(OCCCO)cc2)O[C@@H]1c1ccccc1`, for which the z-score in assay [1] was -0.307 (inactive); in assay [3] it was 27.3 (active); in assay [4], 22.4 (active); in [5], 2.73 (inactive); in [6], 2.47 (inactive); in assay [7], 1.4. In addition, the z-score is -2.2 (inactive) in assay [8]; 0.249 (inactive) in assay [9]; -1.75 in [10]; -0.391 in assay [11]; 1.73 in assay [12]; -0.515 in assay [13]. Further, the z-score in [14] is -2.86; in assay [15], -2.94; in [16], 0.57; in [17] it was -0.433 (inactive); in [18], -0.778; in assay [19] it was -0.988. Besides, the z-score in assay [20] was -0.732 (inactive). Moreover, the composite z-score in [2] was found to be 0.506.
On to `CC(=O)OC[C@H]1O[C@H](CCON=C[C@@H](C)[C@H](OCc2ccccc2)C(C)C)C=C[C@@H]1OC(C)=O`, for which the z-score in [1] was -2.02 (inactive); in assay [3] it was 1.25 (inactive); in assay [4], 0.412 (inactive); in assay [5] it was 1.01 (inactive); in assay [6] it was 0.367 (inactive); in assay [7], -0.297. Moreover, the z-score in assay [8] was -0.953 (inactive); in [9] it was -0.218 (inactive); in assay [10] it was -2.17; in assay [11] it was -0.606; in [12], -0.52; in [13] it was -0.737. The z-score in assay [14] was -0.09; in assay [15], -0.5; in assay [16], -1.26; in assay [17], -0.801 (inactive); in assay [18], -0.0185; in assay [19], 0.0314. Moreover, the z-score in assay [20] is 0.0793 (inactive). Also, the composite z-score in assay [2] is -0.313.
On to `O=C1[C@H]2[C@H]3[C@H](O)[C@H](O)CC(=NOC[C@@H](O)COCc4ccco4)[C@H]3CC[C@H]2C(=O)N1C1CCCCC1`, for which the z-score in [1] was -0.708 (inactive); in assay [3], 1.6 (inactive); in assay [4], -1.23 (inactive); in assay [5], 0.786 (inactive); in [6], -2.32 (inactive); in assay [7], 0.988. For the same molecule, the z-score is -2.55 (inactive) in assay [8]; -0.583 (inactive) in assay [9]; -1.66 in assay [10]; -1.03 in assay [11]; 0.979 in [12]; 0.187 in [13]. Also, the z-score is 0.29 in assay [14]; -1.01 in assay [15]; -0.322 in assay [16]; -0.236 (inactive) in assay [17]; -1.02 in assay [18]; -0.611 in assay [19]. The z-score in [20] was -0.381 (inactive). For the same molecule, in assay [2], the composite z-score is 0.0245.
As for `CC(C)(C)OC(=O)CC[C@]1(C(=O)NCc2ccccc2)N=C(c2ccc(OCCCO)cc2)O[C@H]1c1ccccc1`, the z-score in assay [1] is 0.185 (inactive); in assay [3] it was 14.6 (active); in [4], 1.79 (inactive); in assay [5] it was 1.14 (inactive); in assay [6], 0.887 (inactive); in assay [7], -0.009. For the same molecule, the z-score in [8] was -2.22 (inactive); in assay [9], -0.583 (inactive); in [10] it was -1.81; in assay [11], -1.02; in [12], 0.587; in assay [13] it was -0.329. Moreover, the z-score is -1.99 in assay [14]; -1.14 in assay [15]; 0.956 in assay [16]; -1.1 (inactive) in assay [17]; -0.762 in assay [18]; -0.531 in assay [19]. In addition, in assay [20], the z-score is 0.198 (inactive). In assay [2], the composite z-score amounted to 1.18.
Regarding `CN1C(=O)C2C=CC(C(O)C(c3ccccc3)c3ccccc3)N(NC(=O)OC(C)(C)C)C2C1=O` (stereo not given), the z-score in assay [1] is -1.41 (inactive); in [3] it was 1.41 (inactive); in assay [4] it was 0.742 (inactive); in [5], -0.343 (inactive); in [6], 0.804 (inactive); in [7], -1.16. Also, the z-score was -0.343 (inactive) in assay [8]; -4.7 (inactive) in [9]; -1.76 in assay [10]; -1.23 in [11]; -0.4 in assay [12]; -0.698 in assay [13]. Further, the z-score is -2.47 in assay [14]; -1.61 in assay [15]; -1.46 in assay [16]; -0.378 (inactive) in assay [17]; -0.654 in assay [18]; 0.455 in assay [19]. For the same molecule, the z-score in assay [20] is 0.383 (inactive). This molecule yielded a composite z-score in assay [2] of 0.771.
In the case of `CCN1C(=O)[C@H]2[C@H]3[C@H](O)[C@H](O)CC(=NO[C@@H]4O[C@H](CO)[C@@H](O)[C@H](O)[C@H]4O)[C@@H]3CC[C@H]2C1=O`, the z-score in assay [1] was 0.0871 (inactive); in [3], 0.568 (inactive); in [4], 0.283 (inactive); in [5] it was -0.846 (inactive); in [6], -0.0143 (inactive); in assay [7] it was 0.345. For the same molecule, the z-score in [8] was 0.0968 (inactive); in assay [9], 0.303 (inactive); in assay [10], -0.0261; in assay [11], 1.05; in [12] it was 0.462; in assay [13], 0.484. Besides, the z-score in [14] was -0.944; in assay [15], 0.0072; in assay [16], -0.608; in assay [17], 0.725 (inactive); in assay [18] it was 0.14; in assay [19] it was -0.385. For the same molecule, in [20], the z-score is -0.859 (inactive). In addition, the composite z-score in [2] was -0.183.
Turning to `CO[C@@H]1COC(=O)CC=C[C@@H](C)[C@@H]2C=C[C@@H](O)[C@@H](COC(=O)CC=C[C@H]1C)O2`, the z-score was 0.301 (inactive) in assay [1]; 0.118 (inactive) in assay [3]; -1.35 (inactive) in assay [4]; -1.66 (inactive) in [5]; -1.73 (inactive) in assay [6]; 0.805 in assay [7]. Besides, the z-score in [8] is -0.0926 (inactive); in [9] it was 0.492 (inactive); in assay [10] it was 0.957; in [11], 0.852; in [12], 0.572; in assay [13] it was 1.4. The z-score in [14] was 0.349; in [15], 1.01; in assay [16], 1.33; in assay [17], 0.95 (inactive); in [18], -1.01; in [19], 1.48. Moreover, the z-score in assay [20] is -0.299 (inactive). In addition, the composite z-score in assay [2] is -0.012.
Take `CCCC[C@@H](O)C1=C(C)C[C@H]2C(=O)N(Cc3ccccc3)C(=O)[C@H]2[C@H]1CO`: the z-score in assay [1] is 0.969 (inactive); in [3], 2.44 (inactive); in assay [4], -0.252 (inactive); in assay [5] it was -0.347 (inactive); in assay [6], 0.206 (inactive); in [7], 0.431. Besides, the z-score was -0.789 (inactive) in assay [8]; 0.358 (inactive) in assay [9]; -0.0632 in assay [10]; 0.35 in assay [11]; 0.356 in [12]; -0.0592 in [13]. Further, the z-score in [14] was -0.0699; in assay [15] it was 1.09; in assay [16], 0.579; in [17] it was 0.164 (inactive); in [18] it was -0.0812; in assay [19] it was -0.785. The z-score in assay [20] was 0.453 (inactive). In addition, the composite z-score in assay [2] was 0.0736.
With `CC(C)=NOCc1cccc(-c2cc(-c3ccccc3)no2)c1`, the z-score in [1] is -1.79 (inactive); in [3], 0.648 (inactive); in assay [4] it was -0.166 (inactive); in assay [5], -0.532 (inactive); in assay [6], -0.388 (inactive); in [7], -0.947. Moreover, the z-score in assay [8] is 1.21 (inactive); in assay [9] it was 0.439 (inactive); in assay [10], -0.0547; in assay [11], -0.398; in [12] it was 0.0768; in assay [13], 0.0628. The z-score in assay [14] is -1.06; in assay [15], -0.375; in [16] it was -0.499; in [17], -0.302 (inactive); in assay [18] it was -0.112; in assay [19], 0.354. Also, the z-score in assay [20] is -0.798 (inactive). Moreover, the composite z-score in assay [2] amounted to 0.194.
